# From the supplement of paper PMC11150407
# Counter-ions that a name gives are not always drawn. The whole screen tested about 2,100 compounds, of which about 180 (8.6%) showed an effect of 50% or more. The list comes from a sample in which strong results are over-represented; it also holds similar structures and randomly drawn compounds.
# System: MOLM1 and UCSD/AML1 (averaged)
# Assay: cell viability relative to DMSO control (POC); higher = less growth inhibition
# Conditions: 1 µM; 72 h
# Experimental: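 Primary viability screen in the 3q26 EVI1-high AML cell lines MOLM1 and UCSD/AML1 (1.5e3 cells/well, 384-well), compounds at 1 uM for 72 h. ATP CellTiter-Glo read-out given as percent of viable cells over DMSO control (POC), averaged over duplicates. DMSO was the negative control and 5 uM etoposide the positive control. This mapping covers the MicroSource Spectrum and Selleck anticancer libraries (drug names).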
row,Compound,cell viability [%]
1,COC(=O)Nc1ccc(-c2nc(N3CCOCC3)c3cnn(C4CCN(C(=O)OC)CC4)c3n2)cc1,25.9
2,c1ccc2c(-c3cnn4cc(-c5ccc(N6CCNCC6)cc5)cnc34)ccnc2c1,37.8
3,NC1(C(=O)O)CCCC1,93.7
4,CC/C(=C(\c1ccccc1)c1ccc(OCCN(C)C)cc1)c1ccccc1,105
5,CN(C)Cc1c(C(=O)NCCOc2ccc(C(=O)NO)cc2)oc2ccccc12,1.01
6,CC/C(=C(\c1ccccc1)c1ccc(OCCN(C)C)cc1)c1ccccc1 [Tamoxifen Citrate (Nolvadex)],53.6
7,COc1cc(C(=O)NCc2ccc(OCCN(C)C)cc2)cc(OC)c1OC,97.1
8,C=CCSCC=C,97.3
9,CCCc1cc(OC)c2c(c1)OCO2,90.2
10,C[C@H](NC(=O)Cc1cc(F)cc(F)c1)C(=O)N[C@@H]1C(=O)N(C)c2ccccc2-c2ccccc21,101
11,COc1c(C)c2c(c(O)c1C/C=C(\C)CCC(=O)OCCN1CCOCC1)C(=O)OC2 [Mycophenolate mofetil (CellCept)],53
12,COc1c(C)c2c(c(O)c1C/C=C(\C)CCC(=O)O)C(=O)OC2,44
13,COc1c(C)c2c(c(O)c1C/C=C(\C)CCC(=O)O)C(=O)OC2 [Mycophenolic (Mycophenolate)],42.4
14,COC1=C(OC)C(=O)C(C/C=C(\C)CC/C=C(\C)CC/C=C(\C)CC/C=C(/C)CC/C=C(\C)CC/C=C(\C)CC/C=C(\C)CC/C=C(\C)CC/C=C(\C)CCC=C(C)C)=C(C)C1=O,85.7
15,C=C[C@@]1(C)CC(=O)[C@@]2(O)[C@](C)(O1)[C@@H](O)[C@@H](O)C1C(C)(C)CC[C@H](O)[C@@]12C (stereo partly drawn),98.8
16,COc1ccc(C(=O)O)c(O)c1OC,97.8
17,COc1ccc([C@H]2COc3c(ccc(O)c3OC)C2)c(OC)c1O,116
18,CC(C=CC(=O)NO)=CC(C)C(=O)c1ccc(N(C)C)cc1 (stereo not drawn) [Trichostatin A (TSA)],1.52
19,O=C(Cn1ccnc1[N+](=O)[O-])NCCO,94.5
20,Cc1csc(-c2nnc(Nc3ccc(Oc4ncccc4-c4ccnc(N)n4)cc3)c3ccccc23)c1,51.5
21,CN(C)c1ccc(C(=C2C=CC(=[N+](C)C)C=C2)c2ccc(N(C)C)cc2)cc1,0.942

row,Compound,cell viability [%]
1,N=C1C=CC(=C(c2ccc(N)cc2)c2ccc(N)cc2)C=C1,82.5
2,CCCCCCCCCCCCCc1ccco1,97.1
3,C[C@H](CCC(=O)O)[C@H]1CC[C@H]2[C@@H]3CC[C@@H]4CCCC[C@]4(C)[C@H]3CC[C@]12C,98.9
4,C[C@@H]1O[C@@H](O[C@H]2[C@H](O[C@H]3CC[C@@]4(C)[C@@H](CC[C@]5(C)[C@@H]4CC=C4[C@@H]6CC(C)(C)CC[C@]6(C(=O)O[C@@H]6O[C@H](CO[C@@H]7O[C@H](CO)[C@@H](O[C@@H]8O[C@@H](C)[C@H](O)[C@@H](O)[C@H]8O)[C@H](O)[C@H]7O)[C@@H](O)[C@H](O)[C@H]6O)CC[C@]45C)[C@]3(C)CO)OC[C@H](O)[C@@H]2O)[C@H](O)[C@H](O)[C@H]1O,89.5
5,COCC[n+]1c2c(n(Cc3cnccn3)c1C)C(=O)c1ccccc1C2=O [YM155 (Sepantronium Bromide)],3.93
6,CC(C)CCC[C@@H](C)[C@H]1CC[C@H]2[C@@H]3CC=C4CC(=O)CC[C@]4(C)[C@H]3CC[C@]12C,87.5
7,COC(=O)c1c(OC)cc2c(c1C)Oc1c(Cl)c(O)c(Cl)c(C)c1C(=O)O2,107
8,OC(Cn1cncn1)(Cn1cncn1)c1ccc(F)cc1F,95.1
9,Cc1c(NC(=O)OC[C@@H]2COCCN2)cn2ncnc(Nc3ccc4c(cnn4Cc4cccc(F)c4)c3)c12,119
10,C=C1C2CC[C@@]3(C)[C@H](c4ccoc4)OC(=O)C[C@]13O[C@H]1CC(=O)C(C)(C)[C@H](C(O)C(=O)OC)[C@@]21C (stereo partly drawn),99.4
11,CC(C)C[C@H](NC(=O)CNC(=O)c1cc(Cl)ccc1Cl)B(O)O [Ixazomib (MLN2238)],1.39
12,O=C(CNC(=O)c1ccc(Cl)cc1)NO,107
13,CC(C)C[C@H](NC(=O)CNC(=O)c1cc(Cl)ccc1Cl)B1OC(=O)C(CC(=O)O)(CC(=O)O)O1,1.16
14,CC(=O)Oc1ccc2c(c1)CC[C@@H]1[C@@H]2CC[C@]2(C)[C@@H](OC(C)=O)CC[C@@H]12,87.5
15,O=C(O)Cc1cc(I)c(Oc2cc(I)c(O)c(I)c2)c(I)c1,97.8
16,CC(=O)O[C@@H]1C[C@H]2C(C)(C)C(=O)C=C[C@]2(C)[C@H]2CC[C@@]3(C)[C@H](c4ccoc4)OC(=O)[C@H]4O[C@]43[C@@]21C,82.8
17,COC1(C)CCC2OC2(C)CCC2C1CC2(C)C (stereo not drawn),102
18,CC(C)=CCC[C@](C)(O)C1CC=C(C)CC1 (stereo partly drawn),105
19,COc1cc2nccc(Oc3ccc(NC(=O)Nc4cc(C)on4)c(Cl)c3)c2cc1OC [Tivozanib (AV-951)],31.8
20,COc1cc2nccc(Oc3ccc(NC(=O)NC4CC4)c(Cl)c3)c2cc1C(N)=O [E7080 (Lenvatinib)],58
21,O=C(Oc1cc(O)cc2c1C[C@@H](OC(=O)c1cc(O)c(O)c(O)c1)[C@@H](c1cc(O)c(O)c(O)c1)O2)c1cc(O)c(O)c(O)c1,104

row,Compound,cell viability [%]
1,Cc1cc(O)c(C=O)c2c1C(=O)Oc1c(COC(=O)/C=C/C(=O)O)c(O)c(C(=O)O)c(C)c1O2,104
2,Cc1ccc2c(=O)c3cccc(CC(=O)O)c3oc2c1C,99.8
3,Cc1coc2c1C(=O)C(=O)c1c-2ccc2c1CCCC2(C)C,118
4,C=C[C@@H](C1=CC(=O)C(OC)=C(OC)C1=O)c1ccccc1,8.05
5,C=CC(C1=CC(=O)C(OC)=CC1=O)c1ccccc1 (stereo not drawn),79.2
6,C=CC(C1=CC(=O)C=CC1=O)c1ccccc1 (stereo not drawn),103
7,CC1=C2C(O)C(=O)OC3CC4C(C)(C)C(=O)C=C[C@]4(C)C(CC1)[C@]23C (stereo partly drawn),89.3
8,CCCS(=O)(=O)Nc1ccc(F)c(C(=O)c2c[nH]c3ncc(-c4ccc(Cl)cc4)cc23)c1F [Vemurafenib (PLX4032)],114
9,COc1ncc(-c2ccc3nccc(-c4ccnnc4)c3c2)cc1NS(=O)(=O)c1ccc(F)cc1F,12.4
10,COc1ccc2c(C)cc(=O)oc2c1,110
11,COC(=O)CC1C(C)(C)C(OC(C)=O)[C@@H]2[C@@H](OC(C)=O)[C@]34O[C@@]2(O)[C@]1(C)C3CC[C@]1(C)C4=CC(=O)O[C@H]1c1ccoc1 (stereo partly drawn),83.6
12,O=C(OCC(O)CO)c1ccccc1Nc1ccnc2cc(Cl)ccc12 (stereo not drawn),104
13,O=C(NOC[C@H](O)CO)c1ccc(F)c(F)c1Nc1ccc(I)cc1F,49.5
14,O=C(NOCC1CC1)c1ccc(F)c(F)c1Nc1ccc(I)cc1Cl,33.2
15,"NC(C(=O)O)C(O)C(=O)O (stereo not drawn) [d,l-threo-3-HYDROXYASPARTIC ACID]",129
16,CC(=O)OC1CCC2(C)C(=CCC3C2CCC2(C)C(C(C)CCCC(C)C)CCC32)C1 (stereo not drawn),97.3
17,COc1cc(O)cc(OC)c1OC,95.9
18,COC(=O)/C(=C1/OC(=O)C(c2ccccc2)=C1O)c1ccccc1,102
19,C[C@@H](N)[C@H]1CC[C@H](C(=O)Nc2ccncc2)CC1,102
20,Cc1cc(Nc2cc(N3CCN(C)CC3)nc(/C=C/c3ccccc3)n2)n[nH]1,19.9
21,"Cc1cc(Nc2cc(N3CCN(C)CC3)nc(Sc3ccc(NC(=O)C4CC4)cc3)n2)n[nH]1 [VX-680 (MK-0457, Tozasertib)]",22

row,Compound,cell viability [%]
1,COc1cc2oc3cc(OC)c(OC)c(CC=C(C)C)c3c(=O)c2c(OC)c1CC=C(C)C,104
2,O=c1cc(-c2ccccc2)oc2cc(O)c(O)c(O)c12,86
3,CC1(C)C(O[C@@H]2OC[C@@H](O)[C@H](O)[C@H]2O)CC[C@]23CC24CC[C@]2(C)[C@@H]([C@@]5(C)CC[C@@H](C(C)(C)O)O5)[C@H](O)C[C@@]2(C)C4C[C@@H](O[C@@H]2O[C@H](CO)[C@@H](O)[C@H](O)[C@H]2O)C13 (stereo partly drawn),91.9
4,CC(C)[C@@H]1CC[C@@H](C)C[C@H]1OC(=O)c1ccccc1,109
5,NC(=O)NCCC[C@H](N)C(=O)O,93.7
6,C=CCCCCCCCCCCCc1ccco1,109
7,Nc1cc(C(F)(F)F)c(-c2cc(N3CCOCC3)nc(N3CCOCC3)n2)cn1,26.9
8,COc1c(CC(=O)c2cc3c(cc2O)OC(C)(C)C(O)C3)ccc2c1C=CC(C)(C)O2 (stereo not drawn),98
9,N[C@@H](C(=O)O)[C@@H](O)[C@H](O)[C@H](O)CO,106
10,CCNC(=O)CC[C@H](N)C(=O)O,92.2
11,Cc1ccc(NC(=O)c2ccc(CN3CCN(C)CC3)cc2)cc1Nc1nccc(-c2cccnc2)n1 [Imatinib Mesylate],37.8
12,Cc1cn(-c2cc(NC(=O)c3ccc(C)c(Nc4nccc(-c5cccnc5)n4)c3)cc(C(F)(F)F)c2)cn1 [Nilotinib (AMN-107)],50.6
13,Cc1ccc(NC(=O)c2ccc(CN3CCN(C)CC3)cc2)cc1Nc1nc(-c2cccnc2)cs1 [Masitinib (AB1010)],25.7
14,Cc1cccc(Nc2nc(-c3ccncc3)cs2)c1,98.9
15,CO[C@H]1[C@H](O)[C@@H](O)[C@H](O)[C@H](O)[C@H]1O,95.8
16,COc1ccc2c(=O)c(OC)c(-c3ccccc3)oc2c1,89.8
17,COc1cc(-c2coc3cc(OC)c(OC)c(OC)c3c2=O)cc(OC)c1OC,96
18,C=C1/C(=C\C=C2/CCC[C@]3(C)[C@@H]([C@H](C)/C=C/[C@H](C)C(C)C)CC[C@@H]23)C[C@@H](O)C[C@@H]1O [Doxercalciferol (Hectorol)],99.3
19,CC(=O)NCCc1ccc(O)c(-c2c(O)c(O)c3c(c2O)C(=O)c2c(cc(O)c(C(=O)O)c2C(=O)O)C3=O)c1,102
20,COc1cc(OC)c2c(=O)cc(-c3ccccc3)oc2c1,90.2
